Values joined by “and” are separate entries in the source; they are usually repeats but may differ in a detail not shown here. Identical values can stand only once. Inconclusive results are not listed. Where a call stands in place of a potency, no number is given. Active and inactive are the calls of the source. Unless noted, calls come from the whole dose curve.
Legend:
[1] = Nuclear factor erythroid 2-related factor 2/antioxidant responsive element (Nrf2/ARE) small molecule agonists: luciferase reporter gene qHTS assay in human keratinocytes (AID 1919969); note: nearly all actives have a fitted effect of over 35% in size; note: potency is the fitted concentration of half-maximal effect
[2] = molecular target: Gonadotropin-releasing hormone receptor (Homo sapiens) (UniProt P30968); experiment: Human gonadotropin-releasing hormone receptor (GnRHR) small molecule agonists, calcium flux assay in GnRHR-HEK293 cells (AID 1920063); note: nearly all actives have a fitted effect of over 35% in size; note: potency is the fitted concentration of half-maximal effect
Outline: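 Agonist mode: compounds at 15 concentrations, in triplicate, went onto calcium dye-loaded GnRHR-HEK293 cells. Intracellular calcium was then followed as 480/540 nm fluorescence at 1 s intervals over 3 min.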

[3] = molecular target: KiSS-1 receptor (Homo sapiens) (UniProt Q969F8); experiment: Human kisspeptin (KISS1R) small molecule agonists, calcium flux assay in KISS1R-HEK293 cells (AID 1920064; active = well fitted activation curve with a large enough effect in the repeat runs; note: potency is the fitted concentration of half-maximal effect)
Outline: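 Agonist mode: intracellular calcium rise tracked at 1 s intervals over 3 min (480/540 nm) immediately after compound addition to dye-loaded KISS1R-HEK293 stable cells. Each compound tested at 15 concentrations in triplicate.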

[4] = G protein-coupled receptor (GPCR) small molecule agonists, calcium flux assay: HEK293 wild type cell line counter screen (AID 1920065); note: potency is the fitted concentration of half-maximal effect
Outline: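 Calcium flux counter screen: compound added in agonist mode at 15 concentrations in triplicate to dye-loaded parental HEK293 cells. Fluorescence (480/540) read kinetically for 3 min; ATP served as positive control.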

[5] = p53 small molecule agonists, cell-based qHTS assay with human liver microsomes: qHTS cell viability counter screen (AID 1963579); note: nearly all actives have a fitted effect of over 45% in size
Outline: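 Luminescent CellTiter-Glo read-out, 30 min at room temperature, gauged cytotoxicity in p53RE-bla cells exposed 16 h at 37 C to DMSO-dissolved compounds with metabolic activation by human liver microsomes and NADPH, each 0.5 mg/mL final.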

[6] = p53 small molecule agonists, cell-based qHTS assay with rat liver microsomes: qHTS cell viability counter screen (AID 1963580); note: nearly all actives have a fitted effect of over 45% in size
Outline: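 Cytotoxicity counter screen: intracellular ATP measured by CellTiter-Glo luminescence in the same wells as the beta-lactamase reporter read, on HCT-116 p53RE-bla cells exposed 16 h at 37 C to compounds with rat liver microsomes and NADPH, each 0.5 mg/mL final.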

[7] = p53 small molecule agonists, cell-based qHTS assay: qHTS cell viability counter screen (AID 1963581); note: nearly all actives have a fitted effect of over 45% in size
Outline: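 Counter screen read by CellTiter-Glo luminescence (ATP content, 30 min at room temperature), run in the same wells as the beta-lactamase reporter read. HCT-116 p53RE-bla cells saw compounds for 16 h at 37 C.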

[8] = molecular target: 5-hydroxytryptamine receptor 2A (Homo sapiens) (UniProt P28223); experiment: 5-hydroxytryptamine receptor 2A (HTR2A) small molecule antagonists, cell-based qHTS assay (AID 1963586); note: nearly all actives have a fitted effect of over 45% in size
Outline: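 CHO cells stably expressing human HTR2A were plated for 18 h at 37 C, then loaded with calcium dye for 1 h. Compounds were preincubated 5 min at room temperature before DOI (4 nM solution) was added. Kinetic fluorescence was read for 3 min.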

[9] = molecular target: 5-hydroxytryptamine receptor 2A (Homo sapiens) (UniProt P28223); experiment: 5-hydroxytryptamine receptor 2A (HTR2A) small molecule agonists, cell-based qHTS assay (AID 1963587); note: nearly all actives have a fitted effect of over 30% in size; note: potency is the fitted concentration of half-maximal effect
Outline: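 CHO cells stably expressing human HTR2A, plated 18 h, loaded with calcium dye 1 h at 37 C. Agonist mode: compounds added and intracellular calcium fluorescence recorded kinetically for 2 min at 1 sec intervals.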

[10] = molecular target: Muscarinic acetylcholine receptor M1 (Homo sapiens) (UniProt P11229); experiment: Cholinergic receptor muscarinic 1 (CHRM1) small molecule antagonists, cell-based qHTS assay (AID 1963588); note: nearly all actives have a fitted effect of over 40% in size
Outline: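 Compounds were tested at 15 concentrations in three independent runs. Dye-loaded CHRM1-CHO cells were exposed 5 min at room temperature before stimulation by acetylcholine added at 50nM. Intracellular calcium was read kinetically on FDSS for 3 min.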

[11] = molecular target: Muscarinic acetylcholine receptor M1 (Homo sapiens) (UniProt P11229); experiment: Cholinergic receptor muscarinic 1 (CHRM1) small molecule agonists, cell-based qHTS assay (AID 1963589); note: nearly all actives have a fitted effect of over 35% in size; note: potency is the fitted concentration of half-maximal effect
Outline: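 Agonist-mode calcium-flux screen: compounds at 15 concentrations, three independent runs, were pin-transferred onto dye-loaded human CHRM1-CHO cells. Fluorescence was then recorded kinetically every second over minutes.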

[12] = cAMP Responsive Elements (CRE) small molecule agonists, cell-based qHTS assay (AID 1963590)
Outline: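 Agonist mode: compound added to CRE-bla HEK 293T cells (2,000/well, 18 h after plating) for 3 h at 37 C/5% CO2. Reporter activity detected via FRET beta-lactamase substrate, 2 h room-temperature loading.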

[13] = cAMP Responsive Elements (CRE) small molecule antagonists, cell-based qHTS assay (AID 1963591; active = well fitted inhibition curve with a large enough effect in the signal ratio in the repeat runs, not every such curve was filed as active; the % refers to the signal ratio)
Outline: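 Antagonist mode: compounds are added alongside the adenylyl cyclase activator NKH477 (0.25 uM final) to CRE-bla HEK293T cells for 3 h. LiveBLAzer FRET substrate, 2 h at room temperature, reports bla expression.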

[14] = molecular target: Beta-2 adrenergic receptor (Homo sapiens) (UniProt P07550); experiment: Adrenergic beta2 receptor (ADRB2) small molecule antagonists, cell-based qHTS assay (AID 1963592); note: series mostly up to about 92 µM; nearly all actives have a fitted effect of over 50% in size
Outline: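 Assay format: CHO-ADRB2 cells, 18-20hr seeding at 37C/5% CO2, then compound plus 1nM isoproterenol agonist mix for 0.5hr RT. Homogeneous time-resolved fluorescence cAMP detection after 1hr, expressed as 665/615 nm ratio.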

[15] = molecular target: Beta-2 adrenergic receptor (Homo sapiens) (UniProt P07550); experiment: Adrenergic beta2 receptor (ADRB2) small molecule agonists, cell-based qHTS assay (AID 1963593);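 note: CHO cells stably overexpressing human ADRB2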
Outline: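 CHO cells stably over-expressing ADRB2 were plated overnight at 37C, then dosed with compounds plus a stimulation mix containing 100uM IBMX and 25uM Ro-20-1724 for 0.5hr at room temperature. cAMP was measured by HTRF competition, 1hr.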

[16] = molecular target: D(2) dopamine receptor (Homo sapiens) (UniProt P14416); experiment: Dopamine D2 receptor (DRD2) small molecule agonists, cell-based qHTS assay (AID 1963594); note: nearly all actives have a fitted effect of over 35% in size
Outline: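 HEK293 cells stably expressing human DRD2, pre-treated with PDE inhibitor Ro20-1724 (0.1 mM final) and compound 10 min at room temperature, then stimulated with NKH477 (200nM […]) for 30 min. cAMP read by HTRF (665/620 nm).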

[17] = molecular target: D(2) dopamine receptor (Homo sapiens) (UniProt P14416); experiment: Dopamine D2 receptor (DRD2) small molecule antagonists, cell-based qHTS assay (AID 1963595; active = well fitted inhibition curve with a large enough effect in the signal ratio in the repeat runs, with a control signal flat; the % refers to the signal ratio)
Outline: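 HEK293 cells stably expressing DRD2 were preincubated with 0.1 mM Ro20-1724, then with compound for 10 min at room temperature. Cells were stimulated with 200 nM NKH477 plus 12 nM quinpirole for 30 min, and cAMP was read by HTRF.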

[18] = p53 small molecule agonists, cell-based qHTS assay (AID 1963582; active = well fitted activation curve with a large enough effect in the signal ratio in the repeat runs, not every such curve was filed as active; the % refers to the signal ratio; note: potency is the fitted concentration of half-maximal effect)
Outline: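 Read-out is beta-lactamase FRET fluorescence after 2 h at room temperature with LiveBLAzer B/G substrate. p53 response element-bla cells were treated 16 h at 37 C with compounds in DMSO, added 5 h after seeding.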

5-hydroxytryptamine receptor 2A (Homo sapiens), sequence (P28223 whole entry, looked up): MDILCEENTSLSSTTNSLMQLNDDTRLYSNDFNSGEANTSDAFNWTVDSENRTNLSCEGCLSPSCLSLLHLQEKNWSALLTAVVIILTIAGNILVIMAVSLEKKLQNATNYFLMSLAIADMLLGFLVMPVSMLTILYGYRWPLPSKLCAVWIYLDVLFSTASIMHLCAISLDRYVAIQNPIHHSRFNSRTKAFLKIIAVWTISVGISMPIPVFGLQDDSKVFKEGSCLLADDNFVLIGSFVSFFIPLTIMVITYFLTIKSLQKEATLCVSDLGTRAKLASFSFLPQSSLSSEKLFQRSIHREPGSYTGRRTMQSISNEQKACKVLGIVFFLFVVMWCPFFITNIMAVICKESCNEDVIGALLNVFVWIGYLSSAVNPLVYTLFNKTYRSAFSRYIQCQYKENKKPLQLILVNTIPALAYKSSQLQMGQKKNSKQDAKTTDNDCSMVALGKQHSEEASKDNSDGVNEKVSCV
Beta-2 adrenergic receptor (Homo sapiens), sequence (P07550 whole entry, looked up): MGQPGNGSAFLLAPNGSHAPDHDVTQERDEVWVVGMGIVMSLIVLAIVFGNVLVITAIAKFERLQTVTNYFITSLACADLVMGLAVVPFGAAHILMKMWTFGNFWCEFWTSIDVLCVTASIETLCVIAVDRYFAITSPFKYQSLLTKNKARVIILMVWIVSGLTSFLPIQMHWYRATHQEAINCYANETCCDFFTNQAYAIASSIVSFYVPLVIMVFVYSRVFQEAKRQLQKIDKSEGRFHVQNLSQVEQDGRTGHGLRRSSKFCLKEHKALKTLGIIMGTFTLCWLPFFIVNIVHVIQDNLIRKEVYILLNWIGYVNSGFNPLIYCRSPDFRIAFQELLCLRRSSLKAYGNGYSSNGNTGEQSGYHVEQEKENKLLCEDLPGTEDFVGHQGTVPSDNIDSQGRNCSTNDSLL
D(2) dopamine receptor (Homo sapiens), sequence (P14416 whole entry, looked up): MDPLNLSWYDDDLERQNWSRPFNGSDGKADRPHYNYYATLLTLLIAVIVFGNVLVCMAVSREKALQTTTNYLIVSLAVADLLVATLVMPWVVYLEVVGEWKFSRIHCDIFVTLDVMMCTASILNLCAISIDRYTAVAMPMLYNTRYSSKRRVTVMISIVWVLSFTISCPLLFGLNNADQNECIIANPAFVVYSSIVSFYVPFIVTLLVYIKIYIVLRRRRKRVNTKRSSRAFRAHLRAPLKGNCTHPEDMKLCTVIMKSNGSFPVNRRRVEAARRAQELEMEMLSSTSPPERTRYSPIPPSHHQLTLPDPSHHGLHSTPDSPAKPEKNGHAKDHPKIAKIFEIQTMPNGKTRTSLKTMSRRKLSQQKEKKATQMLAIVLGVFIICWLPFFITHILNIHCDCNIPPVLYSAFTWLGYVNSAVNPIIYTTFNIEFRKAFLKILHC
Gonadotropin-releasing hormone receptor (Homo sapiens), sequence (P30968 whole entry, looked up): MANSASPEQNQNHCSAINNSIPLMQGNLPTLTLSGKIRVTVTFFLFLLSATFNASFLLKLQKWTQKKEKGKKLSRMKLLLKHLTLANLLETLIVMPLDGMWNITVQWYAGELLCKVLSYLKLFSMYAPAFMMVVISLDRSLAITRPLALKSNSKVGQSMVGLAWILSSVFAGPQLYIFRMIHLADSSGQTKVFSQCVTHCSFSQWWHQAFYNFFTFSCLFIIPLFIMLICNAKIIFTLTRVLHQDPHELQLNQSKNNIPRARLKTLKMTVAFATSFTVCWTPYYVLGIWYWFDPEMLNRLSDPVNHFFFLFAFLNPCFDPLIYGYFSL
KiSS-1 receptor (Homo sapiens), sequence (Q969F8 whole entry, looked up): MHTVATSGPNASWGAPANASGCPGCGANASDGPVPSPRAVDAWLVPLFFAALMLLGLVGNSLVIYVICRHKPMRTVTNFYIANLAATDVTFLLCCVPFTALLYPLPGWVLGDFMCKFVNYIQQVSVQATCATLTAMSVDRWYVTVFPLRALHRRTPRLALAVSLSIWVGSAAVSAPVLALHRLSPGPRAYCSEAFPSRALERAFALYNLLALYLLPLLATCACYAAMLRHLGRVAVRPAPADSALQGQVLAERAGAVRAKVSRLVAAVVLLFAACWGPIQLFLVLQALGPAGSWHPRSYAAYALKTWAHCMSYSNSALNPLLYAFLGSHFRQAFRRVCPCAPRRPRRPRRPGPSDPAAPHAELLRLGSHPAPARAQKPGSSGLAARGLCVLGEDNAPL
Muscarinic acetylcholine receptor M1 (Homo sapiens), sequence (P11229 whole entry, looked up): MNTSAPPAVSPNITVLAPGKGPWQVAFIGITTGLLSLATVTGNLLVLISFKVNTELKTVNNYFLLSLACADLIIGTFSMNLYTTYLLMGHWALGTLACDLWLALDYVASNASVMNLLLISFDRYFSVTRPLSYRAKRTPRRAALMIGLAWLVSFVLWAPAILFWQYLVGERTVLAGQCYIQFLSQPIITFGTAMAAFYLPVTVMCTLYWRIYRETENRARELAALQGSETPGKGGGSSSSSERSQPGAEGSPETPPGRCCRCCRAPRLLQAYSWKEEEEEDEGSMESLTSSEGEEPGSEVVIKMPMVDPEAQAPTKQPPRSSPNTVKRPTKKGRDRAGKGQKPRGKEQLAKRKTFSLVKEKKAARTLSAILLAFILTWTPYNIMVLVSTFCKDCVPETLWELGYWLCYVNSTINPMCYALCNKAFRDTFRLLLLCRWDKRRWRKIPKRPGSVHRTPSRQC

Structure (SMILES)	Potency [1]	Potency [2]	Potency [3]	Potency [4]	Potency [5]	Potency [6]	Potency [7]	Potency [8]	Potency [9]	Potency [10]	Potency [11]	Potency [12]	Potency [13]	Potency [14]	Potency [15]	Potency [16]	Potency [17]	Potency [18]
C[Si](C)(C)O[Si](O)(O)O	inactive	inactive	inactive	inactive	inactive	inactive	inactive	inactive	inactive	inactive	inactive	inactive	inactive	inactive	inactive	inactive	inactive	–
CO/N=C(/C(=O)N[C@@H]1C(=O)N2C(C(=O)[O-])=C(C[n+]3ccn4ncccc43)CS[C@H]12)c1nsc(N)n1	inactive	inactive	inactive	inactive	inactive	inactive	inactive	–	inactive	inactive	inactive	inactive	inactive	inactive	–	inactive	inactive	–
COC1=C(OC)C(=O)C(CCCCCCCCCCO)=C(C)C1=O	10.6 µM (active)	inactive	inactive	inactive	inactive	inactive	–	–	–	–	–	–	inactive	inactive	inactive	inactive	inactive	–
CCCCCCCCCCCCCCCC(=O)OCC	inactive	inactive	inactive	inactive	inactive	inactive	–	inactive	inactive	inactive	inactive	inactive	inactive	inactive	inactive	inactive	inactive	–
c1ccc2c(c1)-c1ccc3ccc4cccc5cc-2c1c3c45	13.3 µM (active)	6.74 µM (active)	inactive	inactive	inactive	inactive	inactive	inactive	10.7 µM (active)	–	inactive	–	–	inactive	–	inactive	inactive	–
Brc1cc(-c2ccc(Br)c(Br)c2Br)cc(Br)c1Br	inactive	inactive	inactive	inactive	inactive	inactive	inactive	inactive	–	inactive	inactive	–	inactive	inactive	inactive	inactive	inactive	–
O=C1CCCCC1C1CCCCC1 (stereo not given)	inactive	inactive	inactive	inactive	inactive	inactive	–	inactive	inactive	inactive	inactive	inactive	inactive	inactive	–	inactive	inactive	–
C=CC(C)(C)CC(=O)OC	inactive	inactive	inactive	inactive	inactive	inactive	–	–	inactive	–	inactive	inactive	–	inactive	–	inactive	inactive	–
NNC(=O)CP(=O)(c1ccccc1)c1ccccc1	inactive	inactive	inactive	inactive	inactive	inactive	inactive	inactive	inactive	–	inactive	inactive	inactive	–	inactive	inactive	–	–
NC(=O)c1ccccc1C(N)=O	68.9 µM (active)	inactive	inactive	inactive	inactive	inactive	–	inactive	inactive	–	inactive	–	inactive	inactive	–	–	inactive	45.9 µM (active)
Cn1cnc2c(=O)[nH]c(N)nc21	inactive	inactive	inactive	inactive	inactive	inactive	inactive	inactive	inactive	–	inactive	inactive	inactive	inactive	inactive	inactive	inactive	–
Cc1c(Cl)c(=O)oc2cc(O)ccc12	inactive	inactive	inactive	inactive	inactive	–	–	inactive	inactive	inactive	inactive	–	–	–	–	inactive	inactive	–
C[n+]1c2cc(N)ccc2cc2ccc(N)cc21 (tested in a mixture with another compound)	6.68 µM (active)	16.9 µM (active)	21.3 µM (active)	16.9 µM (active)	inactive	–	inactive	inactive	19 µM (active)	inactive	19 µM (active)	–	–	–	–	–	–	–
CC(=O)OCC(=O)[C@@]12OC(C)(C)O[C@@H]1C[C@H]1[C@@H]3C[C@H](F)C4=CC(=O)C=C[C@]4(C)[C@@]3(F)[C@@H](O)C[C@@]12C	inactive	inactive	inactive	inactive	inactive	–	inactive	–	–	–	–	–	–	inactive	–	inactive	inactive	–
O=C(Oc1ccccc1)c1cccc(C(=O)Oc2ccccc2)c1	1.15 µM (active)	inactive	inactive	inactive	inactive	inactive	–	–	inactive	inactive	inactive	–	–	–	–	inactive	–	–
Nc1ccc2c3c(cccc13)-c1ccccc1-2	inactive	35.1 µM (active)	55.5 µM (active)	39.3 µM (active)	inactive	inactive	–	inactive	24.8 µM (active)	inactive	49.5 µM (active)	–	–	inactive	–	–	inactive	–
COc1ccc2nc(S(=O)Cc3ncc(C)c(OC)c3C)[nH]c2c1 (stereo not given)	67.8 µM (active) and 26.6 µM (active)	inactive	inactive	inactive	inactive	inactive	inactive	–	–	–	–	–	inactive	inactive	–	inactive	inactive	–

— PubChem BioAssay (Tox21)
